Consider 38 compounds from PubChem BioAssay AID1224921 (Broad Institute, 2016).

Molecules are shown by their SMILES. About 350 (25%) of roughly 1,400 compounds were called active. About 2% were inconclusive and are not listed. Only a sample is shown. Entries with a potency or affinity are not part of this list. Unmarked numbers belong to inactive results. The rule behind the calls is not given here.

The nature of the assay: inhibitors of Clostridioides difficile proliferation – 4-point retest, confirmation (AID 1224921).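 Note: plate controls were DMSO wells for no effect and levofloxacin 16 µg/mL wells for full effect.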 As to conditions: Clostridioides difficile clinical isolate growth, OD600, 24 h, hits give low values; at 30 µM unless noted.
On to `N#C[C@H]1[C@@H](c2ccc(C#Cc3ccccc3F)cc2)[C@@H](CO)N1C(=O)C1CCCCC1`, for which the max activity was -9.56%.

Regarding `C[C@@H]1CN([C@@H](C)CO)C(=O)Cc2cc(NC(=O)C3CC3)ccc2O[C@@H]1CN(C)Cc1ccc(-c2ccccc2)cc1`, the max activity is 49.5%. With `O=C(C[C@@H]1CC[C@H]2[C@@H](COC[C@@H](O)CN2Cc2ccc(Cl)cc2)O1)NCc1ccccc1Cl`, the max activity was -28.7% [at 1.95 µM]. In the case of `COc1cccc(NC(=O)N[C@H]2CC[C@H](CC(=O)N3CCCCC3)O[C@@H]2CO)c1` it was 17.5%; in that of `O=C(C[C@H]1CC[C@@H]2[C@H](COC[C@H](O)CN2Cc2ccc(Cl)cc2)O1)NCc1ccccc1Cl`, 32% [at 8 µM].

On to `C[C@@H]1CN([C@@H](C)CO)S(=O)(=O)c2ccc(C3=CCCCC3)cc2O[C@H]1CN(C)Cc1cccnc1`, for which the max activity is 15.4%. Under `CNC[C@H]1Oc2cc(C#CCC3CCCC3)ccc2S(=O)(=O)N([C@@H](C)CO)C[C@@H]1C` stands 29.2% [at 8 µM]; under `CO[C@@H]1CN(C)C(=O)c2cc(NC(=O)Nc3cccc(F)c3)ccc2OC[C@@H](C)N(C)C[C@H]1C`, -12.5%; under `O=C(Nc1ccc(F)cc1)Nc1ccc2c(c1)[C@@H]1C[C@H](CC(=O)N3CCCCC3)O[C@@H](CO)[C@@H]1O2`, -6.91%.

As to `CC(C)C#Cc1ccc2c(c1)O[C@@H](CN(C)Cc1ccncc1)[C@H](C)CN([C@H](C)CO)S2(=O)=O`, the max activity was 6.91% [at 1.95 µM]. Under `COc1cccc(NC(=O)N[C@H]2C=C[C@@H](CC(=O)NCc3ccncn3)O[C@H]2CO)c1` stands -10.2% [at 1.95 µM]. Take `C[C@H]1CN([C@@H](C)CO)S(=O)(=O)c2ccc(C3=CCCC3)cc2O[C@@H]1CN(C)Cc1ccncc1`: the max activity was -16.8% [at 1.95 µM]. Consider `CCCN1C[C@H](C)[C@H](OC)CN(C)C(=O)c2ccc(NC(=O)c3ccc(F)cc3)cc2OC[C@@H]1C`, for which the max activity is -9.18%. For `COc1cccc(-c2ccc3c(c2)O[C@@H](CN(C)Cc2ccncc2)[C@H](C)CN([C@H](C)CO)S3(=O)=O)c1`, the max activity was 19.2%. In the case of `CO[C@H]1CN(C)C(=O)c2cc(NC(=O)c3ccc(-c4ccccc4)cc3)ccc2OC[C@H](C)NC[C@H]1C` it was 27.6% [at 8 µM]; in that of `O=C(Cc1ccccc1)N[C@H]1CC[C@@H](CC(=O)N2CCOCC2)O[C@@H]1CO`, -8.53% [at 8 µM]. Regarding `O=C(Cc1ccccc1)N[C@@H]1CC[C@@H](CC(=O)N2CCOCC2)O[C@H]1CO`, the max activity is -16.6% [at 8 µM]. Under `CO[C@@H]1CN(C)C(=O)c2cc(NC(=O)Nc3ccccc3F)ccc2OC[C@@H](C)N(CCC(F)(F)F)C[C@H]1C` stands 10.2%; under `CC(C)C(=O)Nc1ccc2c(c1)C(=O)N(C)[C@H]1CC[C@@H](CC(=O)NCc3ccccc3F)O[C@@H]1CO2`, -12.2% [at 8 µM]. As for `CNC[C@@H]1Oc2ncc(-c3ccc(OC)cc3)cc2C(=O)N([C@H](C)CO)C[C@H]1C`, the max activity is 28.1%. In the case of `CO[C@@H]1CN(C)C(=O)c2ccc(NC(=O)c3ccccc3F)cc2OC[C@@H](C)N(CC2CC2)C[C@H]1C` it was -10.7% [at 1.95 µM]; in that of `CCCC(=O)Nc1ccc2c(c1)C(=O)N(C)C[C@H](OC)[C@@H](C)CN(Cc1ccccc1)[C@@H](C)CO2`, 22.4%.

Turning to `C[C@H]1CN([C@@H](C)CO)C(=O)c2cc(C3=CCCCC3)cnc2O[C@@H]1CN(C)C(=O)c1cccc(F)c1`, the max activity is 21.2%. For the compound `CC(=O)N(C)C[C@H]1Oc2ncc(-c3ccc(C(=O)N(C)C)cc3)cc2C(=O)N([C@@H](C)CO)C[C@H]1C`, the max activity was -3.53% [at 1.95 µM]. Under `O=C(Cc1ccccc1)N[C@@H]1CC[C@H](CC(=O)N2CCOCC2)O[C@H]1CO` stands -12.9%; under `O=C(Cc1ccccc1)N[C@H]1CC[C@H](CC(=O)N2CCOCC2)O[C@@H]1CO`, -10.8%. In the case of `CCC(=O)N(C)C[C@H]1Oc2ncc(-c3ccc(C(=O)N(C)C)cc3)cc2C(=O)N([C@H](C)CO)C[C@@H]1C` it was 21.8% [at 8 µM]. Regarding `COCC(=O)Nc1ccc2c(c1)OC[C@@H](C)N(C(=O)c1ccccc1F)C[C@H](C)[C@@H](OC)CN(C)C2=O`, the max activity is -10.4% [at 35 µM]. In the case of `Cc1ccccc1-c1ccc2c(c1)O[C@H](CN(C)Cc1ccncc1)[C@@H](C)CN([C@@H](C)CO)S2(=O)=O` it was 7.76%; in that of `C[C@H]1CN([C@@H](C)CO)S(=O)(=O)c2ccc(C#CC3CCCCC3)cc2O[C@@H]1CN(C)Cc1cccnc1`, 26.3% [at 1.95 µM]. On to `C/C=C/c1cnc2c(c1)C(=O)N([C@@H](C)CO)C[C@H](C)[C@@H](CN(C)Cc1ccc(F)cc1)O2`, for which the max activity was -8.42% [at 8 µM]. Under `CC(C)CC#Cc1ccc2c(c1)O[C@@H](CN(C)C(=O)C1CCCCC1)[C@@H](C)CN([C@@H](C)CO)S2(=O)=O` stands 27.1%. Consider `O=C(Nc1ccc2c(c1)[C@H]1C[C@@H](CC(=O)N3CCc4ccccc4C3)O[C@@H](CO)[C@H]1O2)c1ccc2c(c1)OCO2`, for which the max activity was -27.9% [at 8 µM]. Under `CCCC#Cc1ccc2c(c1)O[C@@H](CN(C)Cc1cccnc1)[C@@H](C)CN([C@H](C)CO)S2(=O)=O` stands 35.5%; under `CCCC(=O)Nc1ccc2c(c1)C(=O)N(C)C[C@H](OC)[C@H](C)CN(Cc1ccc(F)cc1)[C@H](C)CO2`, 22.5%. Under `CC(C)CC#Cc1ccc2c(c1)O[C@H](CN(C)Cc1ccc3c(c1)OCO3)[C@H](C)CN([C@H](C)CO)S2(=O)=O` stands 43.6%. In the case of `COc1ccccc1CNC(=O)C[C@@H]1C[C@@H]2c3cc(NC(=O)NC4CCCC4)ccc3O[C@@H]2[C@@H](CO)O1` it was -8.98% [at 1.8 µM]. With `C[C@H](CO)N1C[C@H](C)[C@H](CN(C)C(=O)NC2CCCCC2)Oc2cc(C#Cc3ccc(F)cc3)ccc2S1(=O)=O`, the max activity is 14.3%.
